According to PubChem BioAssay AID1117361 (Southern Research Institute, 2015):
The campaign covered roughly 3,600 compounds. About 900 (25%) were called active. No rule for the calls is given here. These entries were drawn from the full list. Entries with a potency or affinity are not part of this list.

The compounds below were run against Protein Tat (Human immunodeficiency virus type 1 group M subtype B (isolate HXB2)) (UniProt P04608) (assay: inhibitors of Tat binding to TAR RNA, dose response, counter-screen for Vif-APOBEC3G degradation inhibitor project, biochemical, fluorescence polarization, FAM-labeled TAR RNA (AID 1117361)). Conditions: outcome: dose series up to 100 µM unless noted; series mostly up to 100 µM.

Row | Compound | outcome
1 | CCCn1[nH]cc(SC)c(=O)c1=O | inactive
2 | O=c1c(N=Nc2ccc(O)cc2)c(-c2ccccc2)[nH]n1-c1ccc([N+](=O)[O-])cc1 | inactive
3 | CC(SC1=NCCS1)C(=O)Nc1nnc(-c2ccc(Cl)cc2)s1 (configuration not stated) | inactive
4 | CCn1cc(S(=O)(=O)CC(=O)Nc2ccc(OC)cc2)c2ccccc21 | inactive
5 | COc1cc(C(=O)Nc2ccc(S(=O)(=O)NC(C)C)cc2)cc(OC)c1OC | inactive
6 | C#Cc1ccc([C@H]2C=C(C(=O)N3CCOCC3)O[C@@H](OCc3ccc(CO)cc3)C2)cc1 | inactive
7 | COc1ccccc1C(=O)Nc1cccc(-c2cn3ccsc3n2)c1 | inactive
8 | O=C(OCn1ncc(Br)c(Br)c1=O)c1ccc(F)cc1 | inactive
9 | C=CCc1ccc(OCCCCN2CC(C)OC(C)C2)c(OC)c1 (configuration not stated) | inactive
10 | O=C(NCCCN1CCOCC1)C1(c2ccccc2)CCCC1 | inactive
11 | Cc1ccc(C(=O)Oc2ccc(Cl)c3cccnc23)cc1[N+](=O)[O-] | inactive
12 | Oc1c(CN2CCOCC2)cc(CN2CCOCC2)c(O)c1O | inactive
13 | COc1ccc(C(=O)Oc2c(CN3CCOCC3)cc(Cl)c3cccnc23)cc1 | inactive
14 | O=[N+]([O-])c1cc(CN2CCN(c3cccc(C(F)(F)F)c3)CC2)c2cccnc2c1O | inactive
15 | Cc1[nH]c2ccccc2c1C1=CC(=O)C=CC1=O | inactive
16 | CC[n+]1c(/C=C2/C=C(C)CC(C)(C)C2)sc2ccc(OC)cc21 | inactive
17 | Cc1nn(CC(=O)NC2CC2)c(C)c1S(=O)(=O)N(C)C | inactive
18 | C/C(N)=C(/C#N)C(=O)CSc1nnc(Nc2c(C)cccc2C)s1 | inactive
19 | CC(Oc1ccc(Cl)cc1)c1ccnn1S(C)(=O)=O (configuration not stated) | inactive
20 | CC(=O)Nc1cc(NC(C)=O)cc(C(=O)N2CCCC3CCCCC32)c1 (configuration not stated) | inactive
21 | CCC(=O)Nc1ccc(S(=O)(=O)NC[C@H]2O[C@@H](n3cc(C)c(=O)[nH]c3=O)C[C@@H]2O)cc1 | inactive
22 | CCOC(=O)CSc1nnc(-c2ccccc2NC(=O)c2ccccc2)o1 | inactive

Row | Compound | outcome
23 | O=C(NCc1cn2ccccc2n1)c1ccc2c(c1)OCO2 | inactive
24 | Cn1ncc2c(Nc3ccc4ccccc4c3)ncnc21 | inactive
25 | CCC(C)N1C(=O)S/C(=C/c2ccc(Sc3nc4ccccc4[nH]3)o2)C1=O (configuration not stated) | inactive
26 | COc1cccc(-c2cc(C(=O)Nc3cnn(Cc4ccccc4C)c3)no2)c1 | inactive
27 | CC(C)c1ccc(NC(=O)C(c2ccccc2)N2CCC3(CC2)OCCO3)cc1 (configuration not stated) | inactive
28 | Cc1ccc(S(=O)(=O)N2CCN(C(C(=O)Nc3ccc(F)cc3)c3ccccc3)CC2)cc1 (configuration not stated) | inactive
29 | Cc1[nH]c2ccccc2c1C(=O)Cn1c(=O)oc2ccccc21 | inactive
30 | O=C(CCC(=O)OCC(=O)c1ccc(F)cc1)NC1CCCCC1 | inactive
31 | CCOC(=O)C1=C(CSc2nc(C)ccc2C#N)OC(N)=C(C#N)C1c1cccc(OC)c1OC (configuration not stated) | inactive
32 | O=C(CN(c1ccc(F)cc1)S(=O)(=O)c1ccc2c(c1)OCCO2)NCc1ccccn1 | inactive
33 | COc1ccc(N(CC(=O)NCc2ccccc2C)S(=O)(=O)c2ccc(C)cc2)cc1OC | inactive
34 | NNC(=O)c1ccc(N2CCc3ccccc32)c([N+](=O)[O-])c1 | inactive
35 | O=C(NCc1ccncc1)c1cnccn1 | inactive
36 | COC(=O)c1ccc(NC(=S)NCCC2=CCCCC2)cc1 | inactive
37 | CC(=O)Nc1ccc(NC(=O)C(C)OC(=O)CCc2c[nH]c3ccccc23)cc1 (configuration not stated) | inactive
38 | C=CCN(CC=C)C(=S)NC(=O)c1ccc([N+](=O)[O-])cc1 | inactive
39 | C/C(=N\NC(=O)c1cnccn1)c1ccc([N+](=O)[O-])cc1 | inactive
40 | CC1=CC(C)(C)N=C(Nc2nc(C)c3cc(C)cc(C)c3n2)N1 | inactive
41 | O=C(C/C=N/OCc1c(Cl)cccc1Cl)c1ccc(Cl)cc1 | inactive
42 | CC(C)(C)OC(=O)N1CCCC1C(=O)N1CCc2ccccc21 (configuration not stated) | inactive
43 | CC(=O)c1cc2c(cc1NC(=O)CSc1nc3ccccc3o1)OCO2 | inactive
44 | O=[N+]([O-])c1ccc2nc(-c3ccccc3)oc2c1 | inactive

Row | Compound | outcome
45 | CC(=O)NNC(=O)C(O)(c1ccccc1)c1ccccc1 | inactive
46 | CC(C)c1ccc(S(=O)(=O)/N=C2/C=CC(=O)c3ccccc32)cc1 | inactive
47 | CCc1ccc(S(=O)(=O)/N=C2\C=CC(=O)c3ccccc32)cc1 | inactive
48 | CN(C)c1ccc(NC(=O)Nc2cccc(Cl)c2)cc1 | inactive
49 | COc1ccc(C(=O)N2CCCN(C)CC2)cc1S(=O)(=O)N1CCCc2ccccc21 | inactive
50 | COC(=O)C1=C(C)NC(=O)NC1c1ccc2c(c1)OCO2 (configuration not stated) | inactive
51 | Cc1ccc(CCNC(=O)C2CCN(S(=O)(=O)c3ccc4c(c3)CCC(=O)N4)CC2)cc1 | inactive
52 | CC1CCCC(NC(=O)C2CCC(CNc3c(N4CCCC4)c(=O)c3=O)CC2)C1C (configuration not stated) | inactive
53 | CCOC(=O)c1c(C)[nH]c(C(=O)COC(=O)CN2C(=O)C3CCCCC3C2=O)c1C (configuration not stated) | inactive
54 | COc1ccc(C(=O)OCC(=O)c2c(N)n(C)c(=O)n(C)c2=O)cc1OC | inactive
55 | COc1ccc(CC(=O)Oc2ccc(F)c(F)c2)cc1S(=O)(=O)N1CCOCC1 | inactive
56 | CC1(C)CCN(Cc2ccccc2)C1CC#N (configuration not stated) | inactive
57 | COC(=O)c1cnn2c(C)c(Cc3cccc(F)c3)c(C)nc12 | inactive
58 | COC(=O)C1CCN(C(=O)NC(C)(C)C)CC1 | inactive
59 | COc1cc2oc3ccccc3c2cc1N(CC(=O)N(C)C)S(=O)(=O)c1ccccc1 | inactive
60 | CCOc1cc(C2NC(=O)NC(C)=C2C(=O)NCc2ccccc2)c(Cl)cc1O (configuration not stated) | inactive
61 | Cn1c(N)c(C(=O)CCl)c(=O)n(Cc2ccccc2)c1=O | inactive
62 | O=C1c2ccccc2C(=O)N1CCC(c1ccc(F)cc1)c1ccco1 (configuration not stated) | inactive
63 | O=C(O)c1ccc(S(=O)(=O)c2ccc3c(c2)C(=O)N(Cc2ccco2)C3=O)cc1 | inactive
64 | c1ccc(Cn2nnnc2-c2ccco2)cc1 | inactive
65 | CC1CCCCN1C(=O)c1ccc(S(=O)(=O)N2CCCCC2C)cc1 (configuration not stated) | inactive
66 | COCCn1c(COc2cccc(OC)c2)nnc1SCC(=O)N1CCOCC1 | inactive

Row | Compound | outcome
67 | NC(=O)C[C@@H]1N[C@]2(C(=O)Nc3ccccc32)[C@@H]2C(=O)N(c3cc(C(F)(F)F)ccc3Cl)C(=O)[C@H]12 | inactive
68 | CCn1c(C(=O)OC)cc2c1ccn2-c1ccc(F)cc1 | inactive
69 | Cc1cccc(N(C(=O)c2ccc(Cl)cc2)C2CS(=O)(=O)CC2OC(=O)c2ccc(Cl)cc2)c1 (configuration not stated) | inactive
70 | O=C(CSc1nncs1)NC(=O)NCc1ccccc1 | inactive
71 | COc1ccccc1C(=O)C1CCCN(Cc2ccc3c(c2)OCCO3)C1 (configuration not stated) | inactive
72 | COC(=O)c1c(C)[nH]c(C(=O)CSc2ccc(Cl)cc2)c1C | inactive
73 | CC(C)(C)c1ccc(NC(=O)N2CCN(c3ccc([N+](=O)[O-])cn3)CC2)cc1 | inactive
74 | Cn1nccc1NC(=O)Nc1ccc(Cl)cc1 | inactive
75 | Cn1nc(C(=O)OCC(=O)N2CCc3ccccc32)c2ccccc2c1=O | inactive
76 | Cc1ccc(C2(C(F)(F)F)NC(=O)N3CCN=C3S2)cc1 (configuration not stated) | inactive
77 | Cc1nc(N2CCN(Cc3ccccc3)CC2)nc2c1C(=O)CCC2 | inactive
78 | CCc1cccc(NC(=O)CCS(=O)(=O)c2ccc(Br)cc2)c1 | inactive
79 | COc1ccc(Cl)cc1NC(=O)CCS(=O)(=O)c1ccc(Br)cc1 | inactive
80 | O=C(CCS(=O)(=O)c1ccc(Br)cc1)NCCc1ccccc1 | inactive
81 | NS(=O)(=O)c1ccc(CCNC(=O)CCS(=O)(=O)c2ccc(Br)cc2)cc1 | inactive
82 | CCOc1ccc(NC(=O)CCS(=O)(=O)c2ccc(Br)cc2)cc1 | inactive
83 | CCOc1ccccc1NC(=O)CCS(=O)(=O)c1ccc(Br)cc1 | inactive
84 | Cc1ccccc1OCCC(=O)Nc1ccccc1C(=O)NC1CC1 | inactive
85 | OC(c1ccc(Cl)cc1)C(O)c1nc2ccccc2[nH]1 (configuration not stated) | inactive
86 | CCCCOc1ccc(C(=O)NCC(=O)NCC(=O)OCC)cc1 | inactive
87 | CCCCn1nc(C(=O)O)ccc1=O | inactive
88 | COc1ccc(CNC(=O)c2sc3nc4c(c(C(F)(F)F)c3c2N)CCC4)cc1OC | inactive

Row | Compound | outcome
89 | CC(=O)Nc1ccc(NC(=O)C(C)OC(=O)CC23CC4CC(CC(Br)(C4)C2)C3)cc1 (configuration not stated) | inactive
90 | CC1CCCN(CC(O)CN2CCN(CC(O)CN3CCCC(C)C3)C(C)C2)C1 (configuration not stated) | inactive
91 | CCCC(=O)C1=C(N(C)c2ccccc2)CC(C)(C)CC1=O | inactive
92 | COC(=O)C1C(O)=C(C=Nc2ccc(N)cc2)C(=O)CC1(C)C (configuration not stated) | inactive
93 | CCCc1n[nH]c2c1C(=O)C(C(=O)OC)C(C)(C)C2 (configuration not stated) | inactive
94 | O=C(Nc1nnc(SCc2c(Cl)cccc2Cl)s1)c1cccc([N+](=O)[O-])c1 | inactive
95 | CCOC(=O)N1CCC(Nc2c(-c3ccc(C)cc3)c(=O)c2=O)CC1 | inactive
96 | O=C(Cn1cnc2c(cnn2-c2ccc(F)cc2)c1=O)N1CCN(c2ccccc2)CC1 | inactive
97 | COc1cc(C2Nc3cccc4cccc(c34)N2)cc(OC)c1OC(C)=O | inactive
98 | COc1cc(C)c(C2NC(=O)c3ccccc3N2)cc1C (configuration not stated) | inactive
99 | CCOC(=O)c1sc(C)c2c(=O)n(CCc3ccccc3)nnc12 | inactive
100 | O=C(/C=C/Nc1ccccc1Br)c1ccccn1 | inactive
101 | O=C(CSc1ncn[nH]1)Nc1c(Br)cc([N+](=O)[O-])cc1Br | inactive
102 | COc1ccccc1NS(=O)(=O)c1cc(C(=O)NCCN2CCOCC2)ccc1Cl | inactive
103 | COc1cccc(OC)c1C(=O)Nc1cc(Cl)ccc1N1CCOCC1 | inactive
104 | CCOc1cc(NC(=S)NCC(C)C)c(OCC)cc1NC(=O)c1cccs1 | inactive
105 | O=C(CSc1ncn[nH]1)Nc1nc(-c2ccccc2)ns1 | inactive
106 | Cc1ccc(C)c(S(=O)(=O)Nc2ccccc2C(=O)Nc2ccccc2N2CCOCC2)c1 | inactive
107 | CN1CCN(S(=O)(=O)Cc2ccc(Cl)cc2)CC1 | inactive
